Records with an inconclusive call do not appear. Unmarked numbers belong to inactive results. Activity calls are given as the source filed them. The call rests on the fitted dose curve; in most records, active means well fitted inhibition curve with a large enough effect; inconclusive means small, poorly fitted or top-dose-only effect, or effect the other way; inactive means flat fitted curve, though single readings scatter.
Molecular target: Ubiquitin carboxyl-terminal hydrolase 2 (Homo sapiens) (UniProt O75604)
Sequence (O75604 whole entry, looked up): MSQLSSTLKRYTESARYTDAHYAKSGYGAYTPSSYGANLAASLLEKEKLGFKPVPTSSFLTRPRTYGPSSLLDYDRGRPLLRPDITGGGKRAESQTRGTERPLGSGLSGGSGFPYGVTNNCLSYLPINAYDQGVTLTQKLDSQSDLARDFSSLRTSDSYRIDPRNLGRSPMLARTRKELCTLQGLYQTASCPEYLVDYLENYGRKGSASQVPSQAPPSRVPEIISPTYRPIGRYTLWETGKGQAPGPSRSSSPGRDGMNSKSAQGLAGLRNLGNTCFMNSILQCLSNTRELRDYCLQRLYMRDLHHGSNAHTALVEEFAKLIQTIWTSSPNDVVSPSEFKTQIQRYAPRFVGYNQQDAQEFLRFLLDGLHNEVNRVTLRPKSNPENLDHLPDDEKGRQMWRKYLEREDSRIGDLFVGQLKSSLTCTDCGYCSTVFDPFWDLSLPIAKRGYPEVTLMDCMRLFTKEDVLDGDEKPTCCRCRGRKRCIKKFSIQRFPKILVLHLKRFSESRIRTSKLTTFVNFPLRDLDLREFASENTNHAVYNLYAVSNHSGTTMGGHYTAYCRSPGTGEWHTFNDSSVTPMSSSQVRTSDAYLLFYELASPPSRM
Assay: Ub-rhodamine 110 based assay for inhibitors Ubiquitin-specific Protease USP2a; further: nearly all actives have a fitted effect of over 50% in size
Conditions: USP2a Ub-rhodamine110 cleavage, fluorescence; series mostly up to 38.3 µM; activity change, negative = inhibition: at the top concentration
In short: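 Kinetic fluorescence (485/531 nm) read each minute over 7 min after adding Ub-Rhod110 (150 nM final) to USP2a (5 nM final). The enzyme had 30 min RT exposure to compounds beforehand in Tris pH 8.0 buffer with CaCl2, CHAPS and beta-ME.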
On the % scale 0 is the no-effect control and ±100 the full control effect; potency means the concentration at half of the fitted maximal effect.

SMILES	activity change, negative = inhibition [%]	Potency
O=C(NN=Cc1ccc(N2CCOCC2)s1)c1ccc([N+](=O)[O-])cc1	-17.2	–
CCOC(=O)c1c(-c2ccc(C)o2)csc1NC(=O)COC(=O)c1ccc(NC(N)=O)cc1	–	7.08 µM (active)
Cc1nn(CC(=O)Nc2cccc(S(N)(=O)=O)c2)c(C)c1[N+](=O)[O-]	-4.84	–
CCCCn1c(SCC(=O)N2CCC(C)CC2)nc2cc(S(N)(=O)=O)ccc21	-19.5	–
CN(C)c1cccc(C(=O)NNC(=O)C23CC4CC(CC(C4)C2)C3)c1	0.556	–
Cn1c(=O)c2c(nc(CN3CCN(C(=O)c4ccco4)CC3)n2CCCc2ccccc2)n(C)c1=O	-13.3	–
Cc1ccc([C@@H]2CC=C(C(=O)O)[C@H](c3ccc(C(C)(C)C)cc3)N2S(=O)(=O)c2ccc(C)cc2)cc1	–	10 µM (active)
CN1CCN(S(=O)(=O)c2ccc(N3CCN(S(=O)(=O)/C=C/c4ccccc4)CC3)nc2)CC1	1.29	–
O=C1CCCc2nc(N3CCN(c4ccccc4)CC3)ncc21	-18.7	–
Cc1ccc(C(=O)O/N=C/c2c(C(F)(F)F)nn(C)c2Sc2ccc(Cl)cc2)cc1	6.42	–
COC(=O)c1cc2sc(Cl)cc2n1Cc1nc(-c2ccccc2)oc1C	0.719	–
Cc1ccc(CN2C(=O)N/C(=C\c3cccn3-c3cccc(C(=O)O)c3)C2=O)cc1	-19.5	–
CCN=C1SC(C(=O)Nc2cccc(OCC)c2)CC(=O)N1CC (centres undefined)	-2.14	–
Cc1cc(=O)n2[nH]c(-c3sccc3-n3c(C)ccc3C)cc2n1	–	10 µM (active)
N#Cc1c(-c2cccs2)nc(SCc2ccc(Cl)cc2)[nH]c1=O	–	10 µM (active)
CCOC(=O)Nc1nnc(CCc2ccccc2)s1	1.11	–
CC(=O)Nc1ccc(NC(=O)[C@@H](NC(=O)c2cccc(C)c2)C(C)C)cc1	-2.39	–
COc1ccc(-c2csc(N3CCN(C(=O)c4ccco4)CC3)n2)cc1	-9.11	–
O=C(/C(=N/N=C/c1ccc(O)c(O)c1O)c1ccccc1)c1ccccc1	–	2.51 µM (active)
CC1CCc2c(sc3nc(CN4CCOCC4)nc(NS(=O)(=O)c4cccc([N+](=O)[O-])c4)c23)C1 (centres undefined)	–	10 µM (active)

SMILES	activity change, negative = inhibition [%]	Potency
O=C(c1ccc(CS(=O)(=O)c2ccc(Br)cc2)o1)N1CCCC1	-8.3	–
COc1ccc(-c2nc(Cn3c(SCc4ccc(F)cc4)nc4ccncc43)c(C)o2)cc1OC	3.48	–
COc1ccc2[nH]c(=O)c(CN(C3CCCCC3)C(c3nnnn3Cc3ccco3)C(C)C)cc2c1 (centres undefined)	–	3.98 µM (active)
O=C(CSc1nc(O)cc(=O)n1-c1ccccc1)NC1CCCCC1	-15.7	–
CCOC(=O)Cn1c(=O)oc2cc(S(=O)(=O)Nc3cc(Cl)ccc3OC)ccc21	-6.33	–
FC(F)(F)C1=Nc2cccc3cccc(c23)N1	-37.2	–
Cn1c(C(=O)N2CCN(Cc3ccc4c(c3)OCO4)CC2)cc2sccc21	5.73	–
O=C(COC(=O)/C=C/c1ccc(Cl)cc1)NC1CC1	2	–
Cc1ccc(C)c(S(=O)(=O)N2CCN(C(=O)/C=C/c3ccco3)CC2)c1	–	10 µM (active)
CC(C)c1ccc(Nc2nnc(SCC(=O)c3nnc(-c4ccccc4)o3)s2)cc1	–	2.82 µM (active)
Cc1ccc(C(=O)c2coc3c2C(=O)C(=O)c2ccccc2-3)cc1	-29.4	–
O=C(c1ccc([N+](=O)[O-])cc1)N(Cc1ccc(Cl)cc1)N1C(=O)CCCC1=O	-2.9	–
O=C(CSc1nnc(SCc2ccccc2)s1)N/N=C/C=C/c1ccco1	–	6.31 µM (active)
Cc1ccc2[nH]c(=O)c(COC(=O)c3ccccn3)cc2c1	-8.08	–
COc1ccc(-c2nc3cc(NC(=O)Cc4ccc(OC)c(OC)c4)ccc3o2)cc1	3.85	–
O=C(Nn1c(SCc2ccc([N+](=O)[O-])cc2)nc2ccccc2c1=O)c1ccc(F)cc1	–	10 µM (active)
Cc1ccc(S(=O)(=O)N2CCOCC2)cc1NC(=O)CN1C(=O)NC(C)(c2ccc(Cl)cc2Cl)C1=O (centres undefined)	-5.06	–
Cc1onc(-c2ccccc2)c1C(=O)N1CCN(C)CC1	-5.26	–
CCOC(=O)C(=O)Nc1nc(-c2ccc3c(c2)CCN3C(=O)C2CC2)c(C)s1	-16.4	–
